From PubChem BioAssay
Only a selection was taken, and hits are over-represented in it overall.
miR122 inh: miR-122 suppressors via Renilla sensor increase, primary screen, cell-based, Huh7 psiCHECK-miR122, Renilla luciferase, single point. actives 0.14% (n = 340,000). activation, % at 12.5 µM. 48 h;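 active = mean activation of 30% or more, with every replicate also reaching 30%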;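 note: higher luciferase signal means stronger suppression of miR-122 activity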
Large screens that a line does not name were inactive.

C[C@H](CO)N1C[C@H](C)[C@H](CN(C)C(=O)Nc2ccc3c(c2)OCO3)Oc2ncc(-c3cccc(C(F)(F)F)c3)cc2C1=O	miR122 inh 33
CCOc1ccc(NS(=O)(=O)c2cc(NC(=O)C3CC3)ccc2C)cc1Br	none
CCC(=O)Nc1ccc2c(c1)C(=O)N(C)C[C@@H](OC)[C@H](C)CN(Cc1ccccc1OC)[C@H](C)CO2	none
CCC(=O)Nc1ccc2c(c1)OC[C@H](C)N(CCC(F)(F)F)C[C@@H](C)[C@H](OC)CN(C)C2=O	none
C[C@@H]1CN([C@@H](C)CO)C(=O)c2cc(NC(=O)NC3CCCCC3)ccc2O[C@@H]1CN(C)C(=O)Nc1ccc2c(c1)OCO2	miR122 inh 32.4
COc1ccc(S(=O)(=O)NCc2ccccn2)cc1NC(=O)c1ccc(C)cc1	none
C[C@H]1CN([C@@H](C)CO)C(=O)c2cc(C#Cc3cccc(F)c3)cnc2O[C@H]1CN(C)C(=O)C1CC1	none
C[C@@H]1CN([C@@H](C)CO)C(=O)c2cc(C#CC3CC3)cnc2O[C@@H]1CN(C)C	none
CN1[C@@H](CO)[C@@H]2c3ccccc3N(C(=O)Nc3cc(F)ccc3F)C[C@@H]21	miR122 inh 33.3
C[C@H]1CN([C@@H](C)CO)C(=O)c2cc(C#Cc3ccccc3)cnc2O[C@@H]1CN(C)Cc1ccccn1	none
C[C@@H]1CN([C@@H](C)CO)S(=O)(=O)c2ccc(Br)cc2O[C@H]1CN(C)S(=O)(=O)c1cccc(F)c1	none
C[C@H](CO)N1C[C@H](C)[C@@H](CN(C)Cc2cncnc2)Oc2cc(-c3cncnc3)ccc2S1(=O)=O	none
COc1ccc(NC(=O)CCN2C(=O)c3ccccc3C2=O)cc1	none
CCCN(C)C[C@H]1Oc2cc(C#CCN(C)C)ccc2S(=O)(=O)N([C@H](C)CO)C[C@H]1C	none
C[C@@H]1CN([C@@H](C)CO)C(=O)c2cc(-c3ccc(F)cc3)cnc2O[C@H]1CN(C)Cc1cccnc1	none
C[C@@H]1CN([C@@H](C)CO)S(=O)(=O)c2ccc(C3=CCCCC3)cc2O[C@@H]1CN(C)C(=O)Cc1ccncc1	miR122 inh 47.6
CC(C)C#Cc1cnc2c(c1)C(=O)N([C@@H](C)CO)C[C@H](C)[C@H](CN(C)Cc1ccccn1)O2	none
COc1cccc(-c2ccc3c(c2)O[C@H](CN(C)C(=O)C2CCCCC2)[C@@H](C)CN([C@@H](C)CO)S3(=O)=O)c1	none
C[C@H]1CN([C@@H](C)CO)C(=O)c2cc(-c3cccc(F)c3)cnc2O[C@@H]1CN(C)CC1CCCC1	none
C[C@H]1CN([C@@H](C)CO)S(=O)(=O)c2ccc(C#Cc3ccccc3F)cc2O[C@H]1CN(C)C(=O)Cc1ccccc1	none
CCCNC(=O)N(C)C[C@@H]1Oc2ncc(C#C[C@@H](C)O)cc2C(=O)N([C@H](C)CO)C[C@@H]1C	none
C[C@@H]1CN([C@@H](C)CO)S(=O)(=O)c2ccc(C#CC3CC3)cc2O[C@@H]1CN(C)C(=O)C1CC1	none
CC(C)C#Cc1cnc2c(c1)C(=O)N([C@@H](C)CO)C[C@@H](C)[C@@H](CN(C)Cc1ccccn1)O2	none
C[C@H]1CN([C@@H](C)CO)C(=O)c2cc(C3=CCCCC3)cnc2O[C@H]1CN(C)C(=O)c1ccc(F)cc1	none
O=C(Nc1ccccc1F)N1[C@H](CO)[C@@H]2c3ccccc3NC[C@@H]21	miR122 inh 42
C[C@@H]1CN([C@@H](C)CO)C(=O)c2cc(-c3ccc(F)cc3)cnc2O[C@@H]1CN(C)C(=O)c1cccnc1	none
CN1C(=O)c2cc(NC(=O)Cc3ccccc3)ccc2OC[C@@H]2O[C@H](CC(=O)NCc3ccc(Cl)cc3)CC[C@@H]21	none
C[C@H](CO)N1C[C@H](C)[C@@H](CN(C)S(C)(=O)=O)Oc2ncc(-c3cccc(F)c3)cc2C1=O	none
COc1ccc(C#Cc2cnc3c(c2)C(=O)N([C@@H](C)CO)C[C@@H](C)[C@H](CN(C)CC2CCOCC2)O3)cc1	none
C[C@H]1CN([C@@H](C)CO)C(=O)c2cccc(NC(=O)c3ccncc3)c2O[C@@H]1CN(C)Cc1ccc(C(F)(F)F)cc1	none
CNC[C@H]1Oc2cc(C#CCC3CCCC3)ccc2S(=O)(=O)N([C@H](C)CO)C[C@H]1C	none
C[C@@H]1CN([C@H](C)CO)C(=O)c2cc(-c3cccc(C#N)c3)cnc2O[C@H]1CN(C)Cc1ccccc1	none
CCOC(=O)CSc1nnnn1-c1cccc2ccccc12	miR122 inh 38
CCCN(C)C[C@H]1Oc2cc(C#CC(C)C)ccc2S(=O)(=O)N([C@H](C)CO)C[C@H]1C	none
CNC[C@H]1Oc2cc(-c3cccc(F)c3)ccc2S(=O)(=O)N([C@H](C)CO)C[C@@H]1C	none
C[C@@H]1CN([C@H](C)CO)S(=O)(=O)c2ccc(C#Cc3ccccc3)cc2O[C@H]1CN(C)S(=O)(=O)c1ccccc1F	none
c1ccc(CCNc2nnnn2-c2ccccc2)cc1	miR122 inh 46
COCC#Cc1cnc2c(c1)C(=O)N([C@H](C)CO)C[C@H](C)[C@H](CN(C)C(=O)Cc1ccccc1)O2	none
C[C@@H]1CN([C@H](C)CO)S(=O)(=O)c2ccc(C#C[C@@H](C)O)cc2O[C@H]1CN(C)Cc1cccnc1	none
O=C(NC[C@H]1N[C@H](CO)[C@H]1c1ccccc1)c1ccccc1F	none
C[C@H](O)C#Cc1ccc2c(c1)O[C@@H](CN(C)C(=O)c1ccncc1)[C@@H](C)CN([C@@H](C)CO)S2(=O)=O	none
COc1ccc(NS(=O)(=O)c2ccc(N3CCOCC3)c(NC(=O)c3ccc(F)cc3)c2)cc1	none
C[C@H]1CN([C@@H](C)CO)C(=O)c2cc(-c3cccc(C#N)c3)cnc2O[C@H]1CN(C)Cc1ccccc1	none
C[C@H](O)C#Cc1cnc2c(c1)C(=O)N([C@@H](C)CO)C[C@H](C)[C@H](CN(C)C(=O)CN(C)C)O2	none
CCCC#Cc1cnc2c(c1)C(=O)N([C@H](C)CO)C[C@@H](C)[C@@H](CN(C)C(=O)C1CC1)O2	none
C[C@H]1CN([C@@H](C)CO)S(=O)(=O)c2ccc(C#Cc3cccnc3)cc2O[C@H]1CN(C)CC1CCOCC1	none
C[C@@H]1CN([C@@H](C)CO)S(=O)(=O)c2ccc(C#Cc3ccccn3)cc2O[C@H]1CN(C)Cc1ccc(F)cc1	none
C[C@H]1CN([C@@H](C)CO)C(=O)c2cc(-c3ccncc3)cnc2O[C@@H]1CN(C)C(=O)c1ccccc1F	none
CN1C(=O)c2cc(NC(=O)c3cccc(F)c3)ccc2OC[C@H]2O[C@@H](CC(=O)O)CC[C@H]21	miR122 inh 53
CNC[C@H]1Oc2cc(-c3ccccc3OC)ccc2S(=O)(=O)N([C@@H](C)CO)C[C@@H]1C	none
CC(C)C#Cc1cnc2c(c1)C(=O)N([C@@H](C)CO)C[C@H](C)[C@H](CN(C)C(=O)c1ccccc1)O2	none
C[C@@H]1CN([C@@H](C)CO)S(=O)(=O)c2ccc(-c3ccncc3)cc2O[C@H]1CN(C)Cc1ccccn1	none
C[C@@H]1CN([C@H](C)CO)C(=O)c2cc(/C=C/c3ccccc3)cnc2O[C@@H]1CN(C)C(=O)c1cccnc1	none
CCCNC(=O)N1C[C@@H](C)[C@H](OC)CN(C)C(=O)c2cc(NS(=O)(=O)CC)ccc2OC[C@H]1C	none
CCCc1ccc(S(=O)(=O)NCCc2ccncc2)cc1	miR122 inh 36
COc1ccc(/C=N/NC(=O)COc2ccccc2-c2ccccc2)cc1	none
CN1C(=O)c2cc(NC(=O)Cc3ccccc3)ccc2OC[C@@H]2O[C@H](CC(=O)NCC3CC3)CC[C@@H]21	none
CCC(=O)N(C)C[C@H]1Oc2ncc(-c3cccc(OC)c3)cc2C(=O)N([C@@H](C)CO)C[C@H]1C	none
CCC(=O)Nc1ccc2c(c1)OC[C@H](C)N(CCC(F)(F)F)C[C@H](C)[C@H](OC)CN(C)C2=O	none
